An excerpt weighted towards active compounds, which were near 11% of everything screened.
ALDH1A1 inh: inhibitors of human aldehyde dehydrogenase 1A1. hit rate 7.3% among 220,000. AID 1030. P00352. Potency, µM (top dose mostly 75.3 µM), hits mostly inhibitors. Purified ALDH1A1, NADH fluorescence, propionaldehyde substrate
Target sequence (P00352 whole entry, looked up): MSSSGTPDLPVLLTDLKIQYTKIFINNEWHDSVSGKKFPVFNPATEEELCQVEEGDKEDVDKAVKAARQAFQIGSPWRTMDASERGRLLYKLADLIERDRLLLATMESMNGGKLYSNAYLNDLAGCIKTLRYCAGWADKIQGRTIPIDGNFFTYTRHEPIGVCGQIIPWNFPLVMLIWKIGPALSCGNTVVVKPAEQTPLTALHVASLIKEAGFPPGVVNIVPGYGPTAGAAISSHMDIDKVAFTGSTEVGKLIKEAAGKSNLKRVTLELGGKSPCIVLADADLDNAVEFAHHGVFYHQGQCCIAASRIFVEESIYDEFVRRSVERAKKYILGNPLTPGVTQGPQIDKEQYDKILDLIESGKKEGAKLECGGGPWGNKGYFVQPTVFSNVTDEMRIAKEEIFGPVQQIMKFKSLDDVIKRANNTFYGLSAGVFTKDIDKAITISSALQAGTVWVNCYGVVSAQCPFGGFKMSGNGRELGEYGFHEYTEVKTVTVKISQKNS
HPGD inh: inhibitors of human 15-hydroxyprostaglandin dehydrogenase (HPGD). P15428. purified HPGD, NADH fluorescence kinetic, PGE2 substrate. Potency, µM, usual class: inhibitors. hit rate 4.3% among 150,000. AID 894
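NADH formation kinetics: reaction with 30 uM PGE2 and 1 mM NAD+ (final), 20 nM enzyme, Tris-HCl pH 8 with Tween 20, after 15 min compound preincubation at room temperature. Fluorescence change, last versus first of five reads.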
PNC assembly inh: perinucleolar compartment assembly inhibition; PC3M PTB-GFP, PNC prevalence imaging, 16 h; hits give low values; activity change (PNC), negative = inhibition, % at 10 µM; hit rate 3.1% among 140,000; AID 2417;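 active = readout at or below -70, meaning at least 70% loss of cells showing the perinucleolar compartment, a nuclear body marking cancer cells; inconclusive = readout between -30 and a set limit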
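PC3M cells stably expressing PTB-GFP, 750–1000 cells/well, treated 16 h at 37 °C with compound (23 nl of library stock), in duplicate. After paraformaldehyde fixation and Hoechst stain, imaged at 20x; PNC prevalence scored by image analysis.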
A number is an active result; [ ] = dose if it differs, or a comment. Unless noted, calls follow the shape of the dose curve; as a rule, active = well fitted inhibition curve with a large enough effect (not every such curve was filed as active); inconclusive = small, poorly fitted or top-dose-only effect, or another doubt; inactive = no such curve, though single readings can be large or run the other way.

How did CC(C)CCN1CN(S(=O)(=O)c2cccs2)c2nc3ccccc3nc21 do in these assays?
ALDH1A1 inh: 28.2µM; HPGD inh: inactive; PNC assembly inh: inactive

Results for O=C(CCn1c(=S)[nH]c2ccccc2c1=O)N1CCOCC1 ?
ALDH1A1 inh: inactive; HPGD inh: inactive; PNC assembly inh: inactive

How did O=C(O)CC[C@@]1(c2ccccc2)NC(=O)NC1=O do in these assays?
ALDH1A1 inh: inactive[13.5 µM]; HPGD inh: inactive

What do the screens show for `COC(=O)c1ccc(N2CCOCC2)c(F)c1`?
ALDH1A1 inh: inactive; HPGD inh: inactive; PNC assembly inh: inactive

How did COC(=O)c1sccc1NC(=S)N1CCN(c2ccccc2)CC1 do in these assays?
ALDH1A1 inh: inactive; HPGD inh: inactive; PNC assembly inh: inactive

How did Cc1ccc(CN2C(=O)CCC2C(=O)NCc2cccnc2)cc1 (stereo not drawn) do in these assays?
ALDH1A1 inh: inactive; HPGD inh: inactive; PNC assembly inh: inactive

Results for COc1ccc(C(=O)NCc2nnc(SCC(=O)Nc3cccc(F)c3)o2)cc1 ?
ALDH1A1 inh: 9.5µM

What do the screens show for `COc1cc2c(cc1OC)C(c1cccc([N+](=O)[O-])c1)N(C(=O)c1ccccc1C(=O)O)CC2` (stereo not drawn)?
ALDH1A1 inh: inactive

What do the screens show for `C1CN(CC23CC4CC(CC(C4)C2)C3)CCO1`?
ALDH1A1 inh: inactive; HPGD inh: inactive; PNC assembly inh: inactive

What do the screens show for `CCOC(=O)CSc1cn2c(n1)CCC2`?
ALDH1A1 inh: inactive; HPGD inh: inconclusive; PNC assembly inh: -100

What do the screens show for `Cc1ccc(S(=O)(=O)N(c2ccc(Br)cc2)C2C=CS(=O)(=O)C2)cc1` (stereo not drawn)?
ALDH1A1 inh: inactive

What do the screens show for `CC1CC(C)CN(C(=O)CCCn2c(=S)[nH]c3ccccc3c2=O)C1` (stereo not drawn)?
ALDH1A1 inh: inconclusive; HPGD inh: 25.1µM; PNC assembly inh: inactive

Results for C=CCn1c(O)c(N=NC(=S)Nc2ccc(OC)cc2)c2ccccc21 ?
ALDH1A1 inh: inconclusive; HPGD inh: inactive; PNC assembly inh: inactive

How did CC1(C)S[C@@H]2[C@H](NC(=O)C(N)c3ccccc3)C(=O)N2[C@H]1C(=O)O (stereo partly drawn) do in these assays?
ALDH1A1 inh: inactive; HPGD inh: inactive

What do the screens show for `O=C1Nc2ccccc2/C1=C/C(=O)c1cccs1`?
ALDH1A1 inh: inconclusive; HPGD inh: inconclusive; PNC assembly inh: inactive

Results for COc1ccc2[nH]cc(CCNc3ccnc(-c4ccccc4Cl)n3)c2c1 ?
ALDH1A1 inh: 25µM

How did CCc1nc(N[C@H](C(=O)O)C(C)C)c2oc3ccccc3c2n1 do in these assays?
ALDH1A1 inh: 0.794µM

What do the screens show for `CCC(C)(C(=O)NC1CCCCC1)N(Cc1ccco1)C(=O)c1ccccn1` (stereo not drawn)?
ALDH1A1 inh: inactive; HPGD inh: inactive; PNC assembly inh: inactive

Results for COc1ccc(CCNC(=O)CCc2ccc(S(=O)(=O)NCC(C)C)cc2)cc1OC ?
ALDH1A1 inh: inactive

How did COc1ccc(Nc2nc(C)cc(C)c2C#N)cc1OC do in these assays?
ALDH1A1 inh: inactive; HPGD inh: inactive; PNC assembly inh: inactive

Results for CCNC(=S)N=Nc1c(O)n(Cc2ccc(Cl)cc2)c2ccccc12 ?
ALDH1A1 inh: 3.5µM; HPGD inh: inactive; PNC assembly inh: inactive

How did N/C(=N\O)c1cn([C@@H]2O[C@@H](CO)[C@H](O)[C@@H]2O)c2ncnc(NO)c12 do in these assays?
ALDH1A1 inh: inactive[13.5 µM]; HPGD inh: inactive

How did Cc1cc(C)n(-c2ccc(C)c(Cl)c2)n1 do in these assays?
ALDH1A1 inh: inactive; HPGD inh: inactive; PNC assembly inh: inactive

Results for CCCC(C)C(=O)Nc1ccncc1 (stereo not drawn) ?
ALDH1A1 inh: inactive; HPGD inh: inactive; PNC assembly inh: -100.0

Results for O=C(CCN1C(=O)C2C3C=CC(C3)C2C1=O)N1CCN(c2ccccc2Cl)CC1 (stereo not drawn) ?
ALDH1A1 inh: 2µM; HPGD inh: inactive; PNC assembly inh: inconclusive

How did COc1cccc(NC(=O)c2cn(C)c(=O)c3cc(OC)c(OC)cc23)c1 do in these assays?
ALDH1A1 inh: inactive; HPGD inh: inactive; PNC assembly inh: inactive

What do the screens show for `CC(=O)NCCn1c(SCc2cc(=O)n3cc(Cl)ccc3n2)nc2ccccc2c1=O`?
ALDH1A1 inh: inconclusive; HPGD inh: inactive; PNC assembly inh: inactive

How did Cn1c(-c2cccc(Br)c2)cnc1NCc1cccnc1 do in these assays?
ALDH1A1 inh: 11µM; HPGD inh: inactive; PNC assembly inh: inactive

Results for O=C(COC(=O)CCc1nc2ccccc2s1)NC(=O)NCc1ccco1 ?
ALDH1A1 inh: inactive

What do the screens show for `COc1ccc(C2/C(=C(/O)c3ccc4c(c3)CC(C)O4)C(=O)C(=O)N2CCN2CCOCC2)cc1` (stereo not drawn)?
ALDH1A1 inh: inactive; HPGD inh: inactive; PNC assembly inh: inactive

What do the screens show for `COc1ccc(OC)c(Cc2nnc(CCC(=O)N3CCCCC3)o2)c1`?
ALDH1A1 inh: inactive

Results for CC(C)CN1C(=O)NC(NS(=O)(=O)c2ccc(N)cc2)(C(F)(F)F)C1=O (stereo not drawn) ?
ALDH1A1 inh: inactive; HPGD inh: inactive; PNC assembly inh: inconclusive

Results for Cc1ccc(S(=O)(=O)N2CCC(C(=O)N3CCC[C@H]3C(=O)NCc3ccco3)CC2)cc1 ?
ALDH1A1 inh: inconclusive; HPGD inh: inactive; PNC assembly inh: inactive

What do the screens show for `COc1ccc(CCNC(=O)CSc2nc3[nH]ncc3c(=O)n2-c2ccccc2Br)cc1OC`?
ALDH1A1 inh: 22µM

What do the screens show for `Cc1ccc(C(=O)CSc2nnnn2C(C)C)c(C)c1`?
ALDH1A1 inh: 28µM; HPGD inh: inactive; PNC assembly inh: inactive

What do the screens show for `COc1ccc(C(OC(=O)c2ccco2)C(=O)NCc2ccco2)cc1` (stereo not drawn)?
ALDH1A1 inh: inactive; HPGD inh: inactive; PNC assembly inh: inconclusive

What do the screens show for `O=C(CSc1n[nH]c(-c2ccccc2)n1)Nc1ccc(Br)cn1`?
ALDH1A1 inh: inactive; HPGD inh: 13µM; PNC assembly inh: inactive

How did CCO[Si](CCCN)(OCC)OCC do in these assays?
ALDH1A1 inh: inactive; HPGD inh: inactive

How did CC(=O)CSCc1ccccn1 do in these assays?
ALDH1A1 inh: 3.55µM; HPGD inh: inactive

Results for C=CCSC1=C(C#N)C(c2ccc(C(C)C)cc2)CC(=O)N1 (stereo not drawn) ?
ALDH1A1 inh: 28µM; HPGD inh: inactive; PNC assembly inh: inactive

How did COc1ccc(/C(=C/c2ccc(OC(F)F)c(OC)c2)C(=O)O)cc1OC do in these assays?
ALDH1A1 inh: inactive; HPGD inh: inactive; PNC assembly inh: inactive

How did CCCCC(C(=O)N/N=C/c1ccccn1)C(=O)N/N=C/c1ccccn1 do in these assays?
ALDH1A1 inh: inactive

Results for CCc1ccc(-n2c(C)n[nH]c2=S)cc1 ?
ALDH1A1 inh: inactive

What do the screens show for `COc1ccc(C(=O)COC(=O)c2ccc(N(C)C)cc2)cc1`?
ALDH1A1 inh: inactive

How did CC(/C=N/NC(=O)c1ccco1)=C\c1ccccc1 do in these assays?
ALDH1A1 inh: inactive

Bioassay records as filed in PubChem BioAssay.
